According to PubChem BioAssay (NCATS):
Inconclusive results are not listed. Activity calls are given as the source filed them. Calls come from the whole dose curve; as a rule, active = well fitted cell-killing curve with a large enough effect; inconclusive = small, poorly fitted or top-dose-only effect, or effect the other way; inactive = flat fitted curve, though single readings scatter.

tested on: PA-1; assay: Primary qHTS to identify gynecologic anti-cancer compounds using libraries of approved drugs and bioactive compounds (AID 1345084); details: Gynecologic cancer cell panel viability, ATPlite luminescence, 48 h; series mostly up to 57.5 µM; activity change, negative = cytotoxicity: at the top concentration; note: nearly all actives have a fitted effect of over 55% in size
Outline: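 Cells, 1,000 per well, plated 16 h, then exposed 48 h at 37 C to compounds. Viability by ATPlite luminescence after 15 min at room temperature.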
% is set by controls: 0 for no effect and ±100 for the full control effect; potency is the fitted concentration of half-maximal effect.

Row | SMILES | activity change, negative = cytotoxicity | Potency
1 | CN(Cc1cccc(-c2ccncc2)c1)C(=O)Oc1ccc(-c2ccc(C(N)=O)cc2)cc1 | -6.41% (inactive) | 
2 | CN(C(=O)C(c1ccccc1)c1ccccc1)[C@H](CN1CC[C@H](O)C1)c1ccccc1 | -0.941% (inactive) | 
3 | Fc1cc(F)c2c(c1)C1C=CCC1C(c1cccnc1)N2 (stereo unspecified) |  | 17.8 µM (active)
4 | C/C=C(\C)C(=O)OC1CC2C(CC=C3CC(OC4CC(OC)C(OC5CC(OC)C(OC6CC(OC)C(OC7CC(OC)C(O)C(C)O7)C(C)O6)C(C)O5)C(C)O4)CCC32C)C2(O)CCC(C(C)=O)C12C (stereo unspecified) | -6.71% [at 11.6 µM] (inactive) | 
5 | CN=C(NS(=O)(=O)c1ccc(Cl)cc1)N1C[C@H](c2ccccc2)C(c2ccc(Cl)cc2)=N1 | 6.34% (inactive) | 
6 | COC1CC(O[C@H]2CC[C@@]3(C)C(CCC4C3CC[C@]3(C)C(C5=CC(=O)OC5)CCC43O)C2)OC(C)C1OC1OC(COC2OC(CO)C(O)C(O)C2O)C(O)C(O)C1O (stereo partly specified) |  | 2.24 µM (active)
7 | Cc1c(N[C@@H](c2nnc(-c3ccc(C#N)cc3)o2)[C@H](C)O)ccc(C#N)c1Cl | 8.42% (inactive) | 
8 | CC12CCC3C(C1)c1c(cc(O)c(C(=O)c4ccccc4)c1OC3(C)C)O2 (stereo unspecified) | -7.44% [at 38.5 µM] (inactive) | 
9 | CN1C(=O)[C@@H](Cc2c[nH]c3ccccc23)N=C(c2ccccc2F)c2ccccc21 | 0.167% (inactive) | 
10 | c1ccc([C@@H]2C[C@H]2NC2CCNCC2)cc1 | -3.49% (inactive) | 
11 | CC(C)[C@H]1OC(=O)[C@H](Cc2ccccc2)N(C)C(=O)[C@@H](C(C)C)OC(=O)[C@H](Cc2ccccc2)N(C)C(=O)[C@@H](C(C)C)OC(=O)[C@H](Cc2ccccc2)N(C)C1=O |  | 7.94 µM (active)
12 | C=C1C2(C)CC3C(C)(O)C4=CC(=O)OC(C)(C)C4=CCC3(C)C13C(=O)OC(C)C3(O)C2=O (stereo unspecified) | -4.41% [at 25.3 µM] (inactive) | 
13 | CN(C)[C@@H]1C(=O)C(C(N)=O)=C(O)[C@@]2(O)C(=O)C3=C(O)c4c(O)ccc(Cl)c4[C@@](C)(O)C3C[C@@H]12 (stereo partly specified) | 2.54% (inactive) | 
14 | CC(=O)O[C@H]1C[C@]2(O)[C@@H]3CC[C@@H]4C[C@@H](O)CC[C@]4(C)[C@H]3CC[C@]2(C)[C@H]1c1ccc(=O)oc1 |  | 0.1 µM (active)
15 | CN1CCC2=C(C1)c1ccccc1Cc1ccccc12 | 5.77% (inactive) | 
16 | C=C(C)C(=O)O[C@H]1[C@@H]2[C@H](C)C(=O)O[C@@H]2C[C@@H](C)[C@@H]2C=CC(=O)[C@]21C |  | 3.16 µM (active)

Row | SMILES | activity change, negative = cytotoxicity | Potency
17 | CCOc1ccc(Oc2ccc(OCc3cc(F)ccc3F)cc2)c(N)c1 | 1.15% (inactive) | 
18 | CCN1C[C@]2(COC)CC[C@H](O)[C@@]34C5C[C@@H]6[C@@H](OC)C[C@@](OC(C)=O)(C5[C@@H]6OC(C)=O)[C@H]([C@H](OC)C23)[C@@H]14 (stereo partly specified) | -3.47% [at 25.3 µM] (inactive) | 
19 | CC(C)[C@H](NC(=O)c1nn(Cc2ccc(F)cc2)c2ccccc12)C(N)=O | 14.9% (inactive) | 
20 | CCCN(CCC)[C@@H]1CCc2ccc3[nH]c(C#N)cc3c2C1 | 7.53% (inactive) | 
21 | Cc1ccc2c(c1)[C@H]1CN(C)CC[C@H]1N2C(=O)CSc1nnnn1-c1ccc(Cl)cc1 | 2.9% (inactive) | 
22 | COC1CCCC(C)OC(=O)Cc2cc(O)cc(O)c2C(=O)C1 (stereo unspecified) |  | 11.2 µM (active)
23 | C[C@]12CC[C@H](O)C[C@@H]1CC[C@@H]1[C@@H]2CC[C@]2(C)C(=O)CC[C@@H]12 | -1.48% (inactive) | 
24 | C#C[C@]1(O)CC[C@H]2[C@@H]3CC[C@H]4Cc5nc6nc7ccccc7n6cc5C[C@]4(C)[C@H]3CC[C@@]21C | -26% (inactive) | 
25 | CN1C(=O)N(c2ccc(C#N)c(C(F)(F)F)c2)C(=O)[C@@]1(CO)c1ccccc1 | 14.8% (inactive) | 
26 | CCCCCn1cc(C(=O)Oc2cccc3cccnc23)c2ccccc21 | 14.7% (inactive) | 
27 | COc1cc(O)c2c(c1)CCC[C@@H](O)[C@H](O)C(=O)/C=C\C[C@H](C)OC2=O | -18.1% [at 38.5 µM] (inactive) | 
28 | C[C@]12CC[C@H](O)C[C@@]1(O)CC[C@@H]1[C@@H]2CC[C@]2(C)[C@@H](c3ccc(=O)oc3)CC[C@]12O | -3.68% (inactive) | 
29 | COC(=O)C12C(=O)C(C)(O)C(=O)C1(C)C(C)=CC1C34CCC(OC3=O)C(C)(C)C4CCC12C (stereo unspecified) | -2.82% [at 25.3 µM] (inactive) | 
30 | CC1=CC2OC3CC(O)[C@](C)([C@@]2(C)C(O)C1=O)[C@]31CO1 (stereo partly specified) |  | 3.16 µM (active)
31 | CN1Cc2c(ccc3c2OCO3)[C@@H]2[C@H]1c1cc3c(cc1C[C@@H]2O)OCO3 |  | 4.47 µM (active)
